# Screening data (PubChem BioAssay)
# Compounds with a hit are over-represented: about 2.8% of the library has one in this group of screens.
# Exocytosis inh – lytic granule exocytosis inhibition. TALL-104 LAMP-1 surface exposure, flow cytometry; cells stimulated with thapsigargin and PMA. inhibition, % at 10 µM. 360,000 tested, 0.66% active. AID 651702;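 active = inhibition above about 55%, limit read from the data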
# IDE act – IDE (human) activation, cell-based; P14735; HEK cells, FAbeta-B cleavage, fluorescence polarization; 0% vehicle, 100% cell-free pure enzyme wells; activation, % at 5.96 µM; 340,000 tested, 0.073% active; AID 493087;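 active = activation above the mean of all tested compounds plus 3 SD, set per screening campaign, cut at about 17% in these data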
# IDE cell inh – inhibits human insulin-degrading enzyme in HEK cells; 320,000 tested, 0.41% active; FAbetaB cleavage, fluorescence polarization; inhibition, % at 5.59 µM;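 active = percent inhibition above the average of all tested compounds plus 3 SD, set per screening campaign, cut at about 16% in these data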;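 also: IDE supplied by intact live HEK cells; FP after avidin binding of uncleaved biotin substrate so inhibition keeps polarization high; 0% = DMSO wells and 100% = 60 µM reference IDE inhibitor Ii1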
# PP1 counter – counter-screen for PP5 inhibitors: inhibitors of human PP1-alpha. P62136. purified PP1alpha, OMFP fluorescence. inhibition, % at 6.7 µM. 320,000 tested, 0.9% active. AID 2235;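 active = inhibition above the mean inhibition of all tested compounds plus 3 SD, computed separately for each screening campaign, cut at about 15% in these data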
# PP5 primary – inhibitors of human protein phosphatase 5 (PP5). inhibition, % at 6.7 µM. 320,000 tested, 0.18% active. purified PP5c, OMFP substrate fluorescence. P53041;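 active = inhibition above the campaign's mean inhibition across all tested compounds plus 3 SD, cut at about 9.5% in these data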;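 also: 0% = DMSO only and 100% = 100 µM cantharidin control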
# SKKanGAS inh – inhibitors of SKKanGAS S. pyogenes growth in kanamycin (SK-promoter or general growth effect); BacTiter-Glo, 6 h; inhibition, % at 7.5 µM; 300,000 tested, 1.3% active;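 active = mean replicate score, as percent of positive control median, at least 50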;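 also: strain carries kanamycin resistance gene driven by streptokinase promoter and grows in 40 µg/ml kanamycin; loss of luminescence reflects streptokinase promoter inhibition or plain growth inhibition; 0% = median of DMSO wells and 100% = positive control at its reference dose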
# PP1 confirm – confirmation of human PP1 phosphatase inhibitors. shares compounds with PP1 counter. purified PP1alpha, OMFP substrate fluorescence. inhibition, % at 6.7 µM. 1,900 tested, 52% active;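 active = mean PP1 inhibition above a set limit taken from the earlier primary screen, cut at about 15% in these data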
# PP5 counter – inhibits human PP5 phosphatase in PP1 counter-screen | shares compounds with PP1 counter | purified PP5c, OMFP fluorescence | inhibition, % at 6.7 µM | 1,900 tested, 4% active | AID 2360;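 active = mean PP5 inhibition over triplicate wells above about 9.5% taken from the earlier PP1 screen, limit read from the data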
# The depositor's hits bear a star; x = no result given.
SMILES,Exocytosis inh,IDE act,IDE cell inh,PP1 counter,PP5 primary,SKKanGAS inh,PP1 confirm,PP5 counter
COc1ccccc1-c1cccc([C@@H]2C[C@H]3[C@H](CON3C)CN2C(=O)C(C)(C)C)c1,-2,2,x,x,x,x,x,x
O=C(N/N=C/c1ccc([N+](=O)[O-])o1)c1cc(-c2ccc(-c3ccccc3)cc2)nc2ccccc12,12,-2,4,27*,4,74*,29*,4
OCCCNc1c2ccccc2nc2ccccc12,5,6,-1,-5,-1,4,x,x
CC(CC(=O)N1CCc2ccccc21)S(=O)(=O)c1ccc2c(c1)NC(=O)CO2 (stereo not given),-1,8,-2,-8,5,-2,x,x
CC(C)(C)OC(=O)[C@H](Cc1ccccc1)NC(=O)c1[nH]cnc1C(=O)N[C@@H](Cc1ccccc1)C(=O)OCc1ccccc1,1,8,-2,14,2,15,x,x
Cc1ccc(C)c(CC(=O)N2CCCC(c3cc(C(=O)Nc4ccccc4Cl)no3)C2)c1 (stereo not given),3,x,x,x,x,x,x,x
O=c1c(C(c2ccccc2)c2c(O)sc3ccccc3c2=O)c(O)sc2ccccc12,-2,5,-8,25*,3,97*,31*,1
CC(=O)Nc1ccc(S[C@@H](CCN2CC[C@H](C(C)(C)C)CCC2=O)c2ccccc2)cc1,5,4,2,2,4,x,x,x
Cc1ccc(NC(=O)c2cc(-c3ccc(C)c(C)c3O)n[nH]2)cc1C,4,3,6,5,0,-1,x,x
N#Cc1c(NC(=O)COC(=O)C2CC3C=CC2C3)oc(-c2ccccc2)c1-c1ccccc1 (stereo not given),-1,6,-5,19*,-2,33,10,-3
C/C=C\C=C/C(=O)Nc1cccc(C2=NOC3(C2)C[C@@H](C(N)=O)N(C(=O)/C=C/CC)C3)c1 (stereo not given in full),4,-2,0,1,-1,8,x,x
COc1ccc2c(Cl)c(C(=O)N/N=C/c3ccncc3)sc2c1,-7,-2,-1,40*,0,-1,48*,-5
CN(CC(=O)Nc1cccc(F)c1)C(=O)c1ccc(S(=O)(=O)N2CCCC2)cc1,3,6,1,-2,3,x,x,x
O=C1c2ccccc2C(=O)N1CCCCc1cn(C[C@H]2CC[C@@H]([C@@H]3CC[C@H](Cn4cc(CCCCN5C(=O)c6ccccc6C5=O)nn4)O3)O2)nn1,-1,-1,8,x,x,x,x,x
S=c1[nH]nc(-c2cccnc2)n1-c1ccc2c(c1)OCCO2,-2,4,-2,52*,0,-7,-2,-4
COC(=O)c1sc(N)c(C(=O)OC)c1COC(=O)C1CC(=O)N(Cc2ccco2)C1 (stereo not given),0,-3,3,18*,2,7,-3,-2
S=c1[nH]nc(CCCc2n[nH]c(=S)o2)o1,-4,1,5,2,2,-7,x,x
COc1ccc(C2c3c(-c4ccccc4O)n[nH]c3C(=O)N2CCc2ccc(OC)c(OC)c2)cc1 (stereo not given),1,1,4,7,5,9,x,x
CCCCCCCCCCC[N+](C)(C)CC/C=C1/c2ccccc2Sc2ccc(Cl)cc21,-9,11,-9,39*,5,90*,9,2
O=C(Nc1ccc(F)cc1)C(c1ccccc1OC(F)(F)F)N1CCN(c2cccc(C(F)(F)F)n2)CC1 (stereo not given),-3,x,x,x,x,x,x,x
Cc1ccc(NC(=O)c2ccc(S(=O)(=O)N(C)c3ccccc3)cc2)cc1S(=O)(=O)N1CCOCC1,7,5,x,x,x,x,x,x
CCc1ccc(NS(=O)(=O)c2ccc3[nH]cc(C(=O)N4CCc5ccccc54)c(=O)c3c2)cc1,2,5,8,19*,0,15,2,-2
CCCC[C@@H]1C[C@H]1[C@@H](NC(=O)c1ccccc1)c1ccccc1C(F)(F)F,0,0,2,2,4,7,x,x
Cc1c(CCOC(=O)CC23CC4CC(CC(C4)C2)C3)sc[n+]1CC(=O)c1ccccc1,18,0,0,26*,-2,15,-5,-1
COc1ccc(/C=C2\SC(=O)N(CCC(=O)Nc3ccc(S(=O)(=O)Nc4nccs4)cc3)C2=O)cc1,-3,-5,15,21*,4,32,10,1
CCN1/C(=C/C=C/C=C/C=C/c2sc3ccccc3[n+]2CC)Sc2ccccc21,-50,-2,13,20*,-2,23,39*,0
Nc1nc(-c2ccccn2)nc(N)c1Cc1ccc(Cl)cc1Cl,3,-3,-1,34*,2,114*,47*,5
CCCc1nc(SCC(=O)Nc2nc3c(s2)CCCC3)c2ccccc2n1,0,-11,6,1,1,15,x,x
